What all share (test): NCI-60 one-dose screen, 48 h (100 = growth as untreated, 0 = no growth, -100 = all killed)
One assay relates to SK-MEL-2 melanoma. As to conditions: 10 µM unless noted.
The next assay relates to EKVX NSCLC. The following applies: 10 µM unless noted.
A further assay concerns SN12C renal. As to conditions: 10 µM unless noted.
The next assay deals with UO-31 renal. The following applies: 10 µM unless noted.
The next assay concerns TK-10 renal. As to conditions: 10 µM unless noted.
Another assay has as its system A498 renal. The following applies: 10 µM unless noted.
The subject of the next assay is CCRF-CEM leukemia. As to conditions: 10 µM unless noted.
In another assay the test system is MOLT-4 leukemia. The following applies: 10 µM unless noted.
For another assay, the system named is SR leukemia. As to conditions: 10 µM unless noted.
A further assay deals with OVCAR-8 ovarian. The following applies: 10 µM unless noted.
Another assay relates to OVCAR-5 ovarian. The following applies: 10 µM unless noted.
The test system of another assay is OVCAR-4 ovarian. The following applies: 10 µM unless noted.
Another assay deals with SK-OV-3 ovarian. As to conditions: 10 µM unless noted.
For a further assay, the system named is IGROV1 ovarian. The following applies: 10 µM unless noted.
The subject of a further assay is OVCAR-3 ovarian. As to conditions: 10 µM unless noted.
The test system of another assay is HS 578T breast. The following applies: 10 µM unless noted.
A further assay deals with NCI/ADR-RES ovarian. As to conditions: 10 µM unless noted.
The subject of another assay is ACHN renal. The following applies: 10 µM unless noted.
A further assay relates to CAKI-1 renal. The following applies: 10 µM.
Another assay relates to RPMI-8226 leukemia. The following applies: 10 µM unless noted.

The panel holds about 83,000 compounds, 20% with a hit somewhere; the sample as a whole holds those more often.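 Compound tested at a single concentration for 48 hours in 96-well plates; a percent growth value below 10 was scored as active.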 Unmarked numbers belong to inactive results. Activity calls are given as the source filed them.

For the compound `Cc1c(C(C)(C)C)cc(C(C)(C)C)c2c1CN(C)CO2`, the growth with SK-MEL-2 melanoma was 96.7%; in the assay on EKVX NSCLC, 105%; in the assay with SN12C renal, 107%; in the assay with UO-31 renal, 97%; in the assay with TK-10 renal, 102%; with A498 renal, 106%. Further, the growth was 93.7% with CCRF-CEM leukemia; 109% in the assay with MOLT-4 leukemia; 103% in the assay with SR leukemia; 105% with OVCAR-8 ovarian; 110% with OVCAR-5 ovarian; 105% with OVCAR-4 ovarian. Also, the growth is 102% in the assay with SK-OV-3 ovarian; 114% in the assay with IGROV1 ovarian; 102% in the assay with OVCAR-3 ovarian; 105% in the assay with HS 578T breast; 99.5% in the assay with NCI/ADR-RES ovarian.
Turning to `O=c1c2ccccc2[nH]n1Cc1ccc2c(c1)OCO2`, the growth is 104% with SK-MEL-2 melanoma; 105% in the assay on EKVX NSCLC; 101% with SN12C renal; 92.7% in the assay on UO-31 renal; 103% with ACHN renal; 104% with CAKI-1 renal. Moreover, the growth in the assay with A498 renal is 90.3%; in the assay with CCRF-CEM leukemia, 96.2%; in the assay on MOLT-4 leukemia it was 97.4%; with SR leukemia, 115%; with RPMI-8226 leukemia it was 90.5%; with OVCAR-8 ovarian it was 104%. Also, the growth was 95.7% in the assay on OVCAR-5 ovarian; 105% in the assay on OVCAR-4 ovarian; 112% with SK-OV-3 ovarian; 111% with IGROV1 ovarian; 104% in the assay on OVCAR-3 ovarian; 103% in the assay on HS 578T breast. Besides, the growth in the assay with NCI/ADR-RES ovarian was 113%.
Take `CC1OC(n2c3ccccc3c3c4c(c5c6ccccc6[nH]c5c32)C(=O)N(CCN[C@@H]2CCC[C@H]2N)C4=O)CC(O)C1O` (stereo partly specified): the growth in the assay on SK-MEL-2 melanoma was 47.1%; in the assay with EKVX NSCLC, 23.3%; in the assay on SN12C renal, 13.7%; in the assay on UO-31 renal, 63.3%; in the assay with ACHN renal it was 25%; with CAKI-1 renal it was 78.6%. Besides, the growth with A498 renal was 48.3%; with CCRF-CEM leukemia it was 13.2%; in the assay on MOLT-4 leukemia, 2.71% (active); with SR leukemia it was -19.1% (active); in the assay with RPMI-8226 leukemia, -5.48% (active); with OVCAR-8 ovarian it was 18%. For the same compound, the growth in the assay with OVCAR-5 ovarian was 49.2%; with OVCAR-4 ovarian it was 24.7%; in the assay with SK-OV-3 ovarian, 20.1%; in the assay with IGROV1 ovarian it was 22.7%; in the assay on OVCAR-3 ovarian it was 27.7%; with HS 578T breast it was 30%. The growth in the assay with NCI/ADR-RES ovarian is 77.6%.
As for `COc1ccc(-c2nnc(NC(=O)CN3CCN(c4cc5c(cc4F)c(=O)c(C(=O)O)cn5C4CC4)CC3)s2)cc1OC`, the growth with SK-MEL-2 melanoma was 102%; in the assay with EKVX NSCLC it was 108%; with SN12C renal, 95.5%; with UO-31 renal, 89.4%; with ACHN renal, 109%; in the assay with CAKI-1 renal, 104%. For the same compound, the growth is 80.5% in the assay with A498 renal; 98.9% in the assay on CCRF-CEM leukemia; 93% in the assay with MOLT-4 leukemia; 102% in the assay with SR leukemia; 102% in the assay on RPMI-8226 leukemia; 98.4% in the assay with OVCAR-8 ovarian. Besides, the growth in the assay on OVCAR-5 ovarian was 106%; in the assay with OVCAR-4 ovarian, 104%; with SK-OV-3 ovarian, 98.6%; in the assay on IGROV1 ovarian, 104%; with OVCAR-3 ovarian, 106%; with HS 578T breast, 91.5%. In the assay with NCI/ADR-RES ovarian, the growth was 103%.
On to `COc1ccc(/C=C/C(=O)c2ccc(Oc3ncnc4ccccc34)cc2)cc1OC`, for which the growth with SK-MEL-2 melanoma was 89.8%; in the assay with EKVX NSCLC, 77.7%; in the assay on SN12C renal it was 79%; in the assay with UO-31 renal, 51.1%; in the assay on TK-10 renal, 96.6%; with CCRF-CEM leukemia, 46.4%. For the same compound, the growth was 56.6% in the assay on MOLT-4 leukemia; 16.7% with SR leukemia; 85.1% in the assay with OVCAR-8 ovarian; 92.9% in the assay with OVCAR-5 ovarian; 70.4% with OVCAR-4 ovarian; 91.1% in the assay with SK-OV-3 ovarian. For the same compound, the growth was 33.5% in the assay with IGROV1 ovarian, 43.8% with OVCAR-3 ovarian and 88.5% in the assay with HS 578T breast.
As to `CSc1ccc(C(=O)C[n+]2cccc(C)c2)cc1`, the growth was 110% in the assay with SK-MEL-2 melanoma; 100% with EKVX NSCLC; 99.9% with SN12C renal; 97.4% in the assay with UO-31 renal; 112% in the assay on ACHN renal; 102% with CAKI-1 renal. For the same compound, the growth in the assay on A498 renal was 86.7%; in the assay with CCRF-CEM leukemia it was 99.8%; in the assay on MOLT-4 leukemia, 97%; in the assay on SR leukemia, 106%; in the assay with RPMI-8226 leukemia, 98.2%; in the assay with OVCAR-8 ovarian, 106%. Besides, the growth in the assay on OVCAR-5 ovarian was 104%; in the assay with OVCAR-4 ovarian, 113%; with SK-OV-3 ovarian it was 102%; in the assay on IGROV1 ovarian, 106%; in the assay with OVCAR-3 ovarian it was 104%; with HS 578T breast, 98.4%.
Take `O=C1C(Cl)=C(Nc2cccc3cc4ccccc4nc23)C(=O)c2ccccc21`: the growth in the assay on SK-MEL-2 melanoma is 44.2%; with EKVX NSCLC it was 71.9%; in the assay on SN12C renal, 45.1%; in the assay on UO-31 renal, 25.7%; with TK-10 renal, 54.5%; in the assay on CCRF-CEM leukemia it was 64.8%. For the same compound, the growth in the assay on MOLT-4 leukemia was 25.9%; in the assay on SR leukemia, 45.1%; in the assay with RPMI-8226 leukemia, 48.7%; in the assay on OVCAR-8 ovarian, 32.6%; in the assay with OVCAR-5 ovarian, 53.8%; with OVCAR-4 ovarian it was 55.4%. Further, the growth in the assay on SK-OV-3 ovarian was 44.3%; with IGROV1 ovarian, 37.2%; in the assay with OVCAR-3 ovarian it was 64.4%; with HS 578T breast, 95.2%; in the assay with NCI/ADR-RES ovarian, 42.8%.
For `FC(F)(F)c1cccc([Si](F)(c2cccc(C(F)(F)F)c2)c2cccc(C(F)(F)F)c2)c1`, the growth with SK-MEL-2 melanoma is 87.6%; in the assay with EKVX NSCLC, 66.1%; with SN12C renal, 74%; in the assay with UO-31 renal, 49%; in the assay on TK-10 renal, 73.9%; with CCRF-CEM leukemia, 65.5%. The growth is 61.6% in the assay with MOLT-4 leukemia; 74% in the assay on SR leukemia; 52.3% with RPMI-8226 leukemia; 91.5% with OVCAR-8 ovarian; 91.3% with OVCAR-5 ovarian; 65.9% with OVCAR-4 ovarian. Besides, the growth in the assay on SK-OV-3 ovarian was 99%; in the assay with IGROV1 ovarian, 82.5%; in the assay on OVCAR-3 ovarian it was 68%; with HS 578T breast it was 85.3%; in the assay on NCI/ADR-RES ovarian it was 72.6%.
